Most compounds without a hit are left out; they make up all but 3.6% or so of the library.
Anthrax LF prot – blocks Bacillus anthracis lethal factor protease; P15917; inhibition, % at 10 µM; multiplex microsphere protease cleavage assay, LF; 360,000 tested, 0.12% active; AID 588501; further: plate controls were buffer without enzyme for full effect and enzyme alone for no effect
BoNT A protease – blocks Botulinum neurotoxin A light chain protease; multiplex microsphere protease substrate cleavage, flow cytometry; inhibition, % at 10 µM; 360,000 tested, 0.17% active; AID 588499; further: plate controls were buffer without enzyme for full effect and enzyme alone for no effect
MazEF act – increases E. coli MazEF RNase cleavage of RNA. FAM/BHQ RNA-DNA oligo cleavage fluorescence, 5 h. activation, % at 20 µM. AID 504720. P0AE70. 350,000 tested, 0.32% active; in the data active means activation above about 50%
Target sequence (P0AE70 whole entry, looked up): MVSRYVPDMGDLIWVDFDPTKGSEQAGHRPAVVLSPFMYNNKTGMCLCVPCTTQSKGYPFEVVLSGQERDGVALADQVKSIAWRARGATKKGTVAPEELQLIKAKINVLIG
BoNT F protease – blocks Botulinum neurotoxin F light chain protease | Multiplex microsphere protease cleavage assay, flow cytometry | inhibition, % at 10 µM | 360,000 tested, 0.22% active; in the data active means inhibition above about 35%, passing the limit was not always enough; inconclusive means no clear call, values can overlap the other calls; further: plate controls were buffer without enzyme for full effect and enzyme alone for no effect
Autofluor counter – flagged as autofluorescent in microsphere protease counterscreen; fluorescence intensity (concentration not given with the values); 360,000 tested, 3.1% active; compound autofluorescence counterscreen, microsphere flow cytometry; stronger effect = higher value; AID 624483; in the data active means fluorescence intensity above about 16000; inconclusive means no clear call, values can overlap the other calls
Starred values were filed as active, the others as inactive; i = inactive; u = inconclusive; x = not tested or not shown. Unless noted, no stated cut-off is given here; in the data, active means inhibition above about 30%; inconclusive means no clear call, values can overlap the other calls; inactive means below that.

SMILES	Anthrax LF prot	BoNT A protease	MazEF act	BoNT F protease	Autofluor counter
COC(=O)c1ccc(-c2csc(NC(=O)c3c(C)noc3C)n2)cc1	-1.0	2.8	7.5	-1.6	4711
COc1ccc(/C=C/C(=O)NCc2c(C)nn(C)c2C)cc1COc1ccc(Br)cc1	-2.7	2.7	1.3	20.2	8036
Cc1ccccc1S(=O)(=O)NC(=O)C1(C)CCN1C(=O)C1CCCCC1 (configuration not stated)	5.0	-0.1	x	-2.0	3858
CCc1cccc(NC(=O)C2CCCN(S(=O)(=O)c3cccs3)C2)c1 (configuration not stated)	-10.2	0.3	9.8	-17.4	3900
CC1(C(=O)NS(=O)(=O)c2cccc(C#N)c2)CCN1C(=O)c1ccco1 (configuration not stated)	-1.6	0.5	x	6.7	3508
NS(=O)(=O)c1ccc(NC(=O)CCC(=O)O)cc1	-14.5	-0.2	x	2.7	5310
CSc1nc(N)nc2c1ncn2CC(=O)N1CCN(Cc2c(C)cc(C)cc2C)CC1	7.8	0.7	12.9	2.2	3765
CCOC(=O)C1=C(C)OC(N)=C(C#N)C1c1ccsc1 (configuration not stated)	-9.2	18.2	-2.9	15.8	17866*
CCCn1c(N)c(Sc2ccccc2)c(=O)n(CCC)c1=O	-0.8	-1.3	5.7	-1.4	19729*
CC(=O)c1cccc(NC(=O)Nc2cnn(Cc3ccc(Cl)cc3Cl)c2)c1	-2.3	-1.2	8.3	-4.4	22775*
CSc1nnc(N2C(=O)C(O)=C(C(=O)c3ccco3)C2c2ccccc2)s1 (configuration not stated)	1.8	2.0	53.8*	3.0	4601
CCOC(=O)c1ccc(NC(=O)C2CCCN(S(=O)(=O)c3ccc(F)cc3)C2)cc1 (configuration not stated)	-0.1	-1.4	-1.8	-4.2	24696*
CC(C)CC1C(=O)N(Cc2cn(CCC3OCCO3)nn2)CCS(=O)(=O)N1Cc1ccc(-c2cccc(N(C)C)c2)cc1 (configuration not stated)	-3.0	-0.5	22.2	-6.0	2945
Cn1cnnc1SCc1ccc(C(=O)N/N=C(/CCC(=O)O)c2ccc(C(C)(C)C)cc2)cc1	-7.3	-0.2	-1.9	3.8	3533
CCCc1ccc(C(O)c2ncc(-c3ccccc3C)[nH]2)cc1 (configuration not stated)	-2.7	-0.5	x	-11.7	3048
CC(=O)c1nc2ccccc2n1S(=O)(=O)c1ccc(Cl)cc1	-0.1	u	-0.9	-13.3	18292*
FC(F)(F)c1nnc2sc(-c3ccccn3)nn12	-4.7	0.3	9.1	25.3	4464
CC1(C(=O)NS(=O)(=O)c2ccc(Cl)s2)CCN1C(=O)c1ccc(C2CCCCC2)cc1 (configuration not stated)	1.1	-0.1	x	-5.3	4094
O=C(CSc1nnc(CNC(=O)c2c(F)cccc2F)o1)NCc1ccc2c(c1)OCO2	-5.6	-0.5	-2.9	3.1	3012
Cc1ccc(C(=O)CSC2=C(C#N)C(c3ccco3)C3=C(CCCC3=O)N2)cc1 (configuration not stated)	-0.1	2.4	7.8	-5.3	5457
O=C(c1ccc(Cl)cc1)c1oc2ccccc2c1CS(=O)c1ccc(Cl)cc1 (configuration not stated)	-0.7	u	4.7	0.7	22309*
Nc1nc2cc(Cl)ccc2cc1C(=O)NCCCc1ccccc1	-7.9	0.2	x	-9.2	6061
COC(=O)C1(C)COP(=O)(Nc2ccc(OC)cc2)OC1 (configuration not stated)	3.0	-0.6	x	4.2	5630
CC(C)(C)C(=O)OCc1cn(-c2ccc(Cl)cc2)nn1	-4.7	u	6.4	0.5	19456*
CCN(CC)c1ccc(/C=C/C(=O)C2C(=O)C=C(C)OC2=O)cc1 (configuration not stated)	73.0*	70.0*	-150.0	154.2*	66487*
SMILES	Anthrax LF prot	BoNT A protease	MazEF act	BoNT F protease	Autofluor counter
CC(C)(C)NC(=O)C1CCN(C(=O)c2ccc(Br)cc2)CC1	2.8	u	-2.1	6.6	19805*
CCOC(=O)c1ccc(NC2c3ncccc3C(=O)N2Cc2ccc(F)cc2)cc1 (configuration not stated)	-2.9	-1.4	-2.6	-2.0	24047*
Cc1cc(Br)cn2c(Cc3cccc(F)c3)c(-c3ccc(C#N)cc3)nc12	5.4	1.7	x	6.6	8537
Cc1ccc(CCNS(=O)(=O)c2cc(Br)cnc2N)cc1	-0.3	2.2	-3.7	0.1	5274
COc1ccc(-n2c(=O)cc(N3CCN(c4ccccc4OC)CC3)[nH]c2=O)cc1	-2.2	0.4	4.7	1.5	9718
CCCCNC1c2ccccc2C(=O)N1Cc1ccccc1 (configuration not stated)	24.0	0.7	5.8	20.9	3399
C#CCOC(=O)c1ccccc1C(=O)N(CC)CC	0.4	u	-1.0	-6.8	17452*
CCCCCCCCCCCCCCCC[N+](C)(C)Cc1ccc(F)cc1	-4.4	-0.4	-67.2	-29.4	4503
O=C(CSc1nnc(-c2ccccc2Cl)o1)Nc1ccc2c(c1)OCCO2	-4.1	1.2	-8.1	0.2	19436*
OC(c1ccc2ccccc2n1)c1c(Cl)cccc1Cl (configuration not stated)	4.9	-0.8	11.2	-1.2	2767
c1ccc2c(COn3nnc4ccccc43)cccc2c1	1.4	1.7	-9.9	-0.1	21859*
c1ccc(CSc2ncn(-c3ccccc3)n2)cc1	-6.7	-0.3	-0.3	-8.0	2521
O=c1nc2ccccc2c2n1CC(CN1CCN(c3cccc(Cl)c3)CC1)N2 (configuration not stated)	-1.7	-7.2	-12.4	-6.1	17652*
COc1ccc2c(C)cc(SCC(=O)c3ccc4c(c3)OCO4)nc2c1	-2.6	u	-25.6	1.0	23435*
c1nc(NC2CCCCC2)c2[nH]cnc2n1	1.8	-0.1	-2.0	0.4	19676*
COc1ccc(N2C(=O)NC(=O)/C(=C/c3cccc(OC(=O)c4cccs4)c3)C2=O)cc1Cl	x	x	-2.4	x	x
O=C(c1ccc(Br)cc1)N(Cc1ccco1)C1CCS(=O)(=O)C1 (configuration not stated)	0.4	1.7	0.4	-3.8	5013
COc1ccc(Cn2c3ccc(OC)cc3c3nc4ccccc4nc32)cc1	3.5	8.3	65.3*	-0.4	2116
CCOC(=O)c1ccc(NC(=O)C2CCN(S(=O)(=O)c3ccccc3)CC2)cc1	0.7	-1.0	4.6	-4.9	4605
O=C(NC(CO)(CO)CO)c1coc(=O)c(Br)c1	-2.1	-0.9	8.0	-1.6	17123*
Cc1nnc(SCC(=O)N2CCOCC2)s1	-1.1	u	-2.3	1.3	19625*
COc1cc(NC(=O)c2ccc(F)cc2)ccc1NC(=O)c1cc2ccccc2o1	x	x	-22.8	x	x
CCCCC(=O)Nc1cccc(NC(=O)c2ccccc2Br)c1	-1.5	0.3	-6.9	1.2	20490*
CN(N=Cc1cccc2cccnc12)c1ccc([N+](=O)[O-])cc1[N+](=O)[O-]	4.2	0.0	935.0*	-1.7	3581
C=CCNC(=O)c1ccc(N(CC=C)S(C)(=O)=O)cc1	-3.1	0.6	1.4	11.6	4837
CCCSc1nc(-c2ccccc2)cc(C(F)(F)F)c1C#N	-2.6	10.0	-4.5	9.5	19871*
CCOC(=O)CCC(=O)NCc1ccc2c(c1)cc(C)n2C	20.8	14.8	1.2	11.6	18146*
O=c1[nH]cnc2sc3c(c12)CCCC3	-1.6	-3.0	1.3	-7.1	23869*

Bioassay records (PubChem BioAssay)
